Key:
[1] = target: T1, Aspartate--tRNA(Asp/Asn) ligase (Mycobacterium tuberculosis (strain ATCC 25618 / H37Rv)) (UniProt P9WFW3); assay: Assay for Asp RNA synthetase-1 from Mycobacterium tuberculosis; format: functional; set-up: scale not given: direction of the effect not stated beside the values; settings: 30 µM; further: in the data most compounds retested in dose-response had high values
T1 sequence (whole entry): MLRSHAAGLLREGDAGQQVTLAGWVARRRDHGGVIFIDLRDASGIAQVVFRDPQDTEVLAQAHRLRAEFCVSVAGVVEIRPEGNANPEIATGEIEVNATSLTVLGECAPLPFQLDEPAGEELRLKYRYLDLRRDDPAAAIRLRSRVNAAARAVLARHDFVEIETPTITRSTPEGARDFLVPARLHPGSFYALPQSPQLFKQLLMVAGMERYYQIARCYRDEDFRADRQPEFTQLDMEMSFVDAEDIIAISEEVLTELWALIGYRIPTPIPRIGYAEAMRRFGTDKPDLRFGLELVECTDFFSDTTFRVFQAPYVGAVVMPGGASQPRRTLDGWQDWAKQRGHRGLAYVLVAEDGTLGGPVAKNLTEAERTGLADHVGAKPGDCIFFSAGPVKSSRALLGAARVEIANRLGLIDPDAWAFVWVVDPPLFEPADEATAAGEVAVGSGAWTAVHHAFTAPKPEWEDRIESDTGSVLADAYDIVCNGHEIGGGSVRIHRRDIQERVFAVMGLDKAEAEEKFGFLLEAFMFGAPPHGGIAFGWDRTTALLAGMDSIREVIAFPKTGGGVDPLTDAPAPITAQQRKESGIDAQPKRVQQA

[2] = target: Shiga toxin 2 (Escherichia coli O157:H7) (UniProt P09385+P09386); assay: E. coli 0.157:H7 Shiga Toxin SOP - stx2 screening assay; format: functional; set-up: scale not given: direction of the effect not stated beside the values; settings: 30 µM

SMILES | Percent Effect [1] [%] | Percent Effect [2] [%]
Cc1oc(-c2ccco2)nc1CC(=O)N1CCC(C(O)C(F)(F)F)CC1 (centres undefined) | -5.79 | 4.07
CC(=O)c1cccc(OCCCC(=O)N(C)Cc2ccccn2)c1 | -1.04 | -20
NC(=O)C1(CCCc2cccnc2)CCCN(c2ncccn2)C1 (centres undefined) | -0.456 | -4.97
CC(C)Oc1ccccc1CNC(=O)N1CCC(n2cncn2)CC1 | -5.72 | -31.1
COCCC(=O)N1CCC2(COCc3cnc(N4CCOCC4)nc32)C1 (centres undefined) | 1.66 | 9.32
Cn1ccnc1-c1cccc(NC(=O)NCCN2CCOCC2)c1 | 4.54 | -60.9
CCOc1cc(/C=C/c2ncc(C(=O)O)s2)cc(Cl)c1OC | -1.24 | -0.531
Cc1cccc(CN2CCC3(CCCN(C(=O)c4ccsc4)C3)C2=O)n1 (centres undefined) | -2.4 | -10.9
Cn1c(C2CC2)nc2c1CCN(CCS(=O)(=O)c1ccccc1)C2 | -5.83 | 6.27
CNc1nc(C2CCCN2C(C)=O)nc2c1CCN(CC1CC1)C2 (centres undefined) | 1.43 | -7.13
CCCNCC1(O)CCCN(Cc2cccc(C)c2)C1=O (centres undefined) | -0.345 | 0.574
Cc1ccc(-c2nc(CN3CCOC(Cn4cccn4)C3)cs2)o1 (centres undefined) | -1.71 | -9.02
Cc1cnn(CCCNC(=O)N2CCCCC(N3CCCC3)C2)c1 (centres undefined) | 1.48 | 22.3
CN1CCOC(CN(C(=O)Cc2ccccc2F)c2nccs2)C1 (centres undefined) | -1.89 | -16
CN(C)CC(=O)N1C[C@@H]2CC[C@H](Oc3ccccc3Cl)[C@@H]2C1 | 1.77 | 12.4
Cc1nc(N2CCN(C(=O)c3ccccc3)CC2)c2c(n1)c(C)nn2C | -3.51 | -31
CN1CCN(CC2CC2)C(=O)c2cnc(N3CCCC3)nc21 | -0.103 | -25.1

Reference: ChEMBL document CHEMBL3988442, “University of Dundee, Small-Polar-MMV Screening Library” (2021)
